For 32 molecules, inhibition results are on record in PubChem BioAssay.

Molecules are shown by their SMILES. A number with no mark means an inactive call. Active and inactive are the calls of the source. Unless noted, no stated cut-off is given here; in the data, active means inhibition above about 36%; inactive means the rest.

Test [1] has as its system transactivating tegument protein VP16 (Human herpesvirus 1). Put plainly: compounds suppressing VP16-driven luciferase signal – cell-based, luminescence, single concentration, counter-screen for SRC2 inhibitor project (AID 652007). The conditions noted are these: cell-based VP16 transactivation luciferase reporter, at 8.9 µM, stronger effect = higher value. In general terms: A counterscreen serves to expose hits that act by an unwanted route or on another target.

For test [2], the target named is Nuclear receptor coactivator 2 (Homo sapiens) (UniProt Q15596). In words: inhibition of GAL4-SRC2 driven luciferase expression – cell-based, luminescence, HEK293, triplicate, confirmation (AID 652008;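 active means mean inhibition above 46.5%, the solvent-only control mean plus 3 SD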;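 further: 0% = DMSO-treated cells and 100% = Gossypol at 36 µM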). The conditions noted are these: HEK293 GAL4-SRC2 luciferase reporter, at 8.9 µM, stronger effect = higher value. A general note: In a reporter assay the amount or activity of a reporter protein is the signal.

In general, inhibition refers to the drop in the measured response relative to a control, in per cent.

Sequence of Nuclear receptor coactivator 2 (Homo sapiens) (Q15596 whole entry, looked up, the tested form may be a part): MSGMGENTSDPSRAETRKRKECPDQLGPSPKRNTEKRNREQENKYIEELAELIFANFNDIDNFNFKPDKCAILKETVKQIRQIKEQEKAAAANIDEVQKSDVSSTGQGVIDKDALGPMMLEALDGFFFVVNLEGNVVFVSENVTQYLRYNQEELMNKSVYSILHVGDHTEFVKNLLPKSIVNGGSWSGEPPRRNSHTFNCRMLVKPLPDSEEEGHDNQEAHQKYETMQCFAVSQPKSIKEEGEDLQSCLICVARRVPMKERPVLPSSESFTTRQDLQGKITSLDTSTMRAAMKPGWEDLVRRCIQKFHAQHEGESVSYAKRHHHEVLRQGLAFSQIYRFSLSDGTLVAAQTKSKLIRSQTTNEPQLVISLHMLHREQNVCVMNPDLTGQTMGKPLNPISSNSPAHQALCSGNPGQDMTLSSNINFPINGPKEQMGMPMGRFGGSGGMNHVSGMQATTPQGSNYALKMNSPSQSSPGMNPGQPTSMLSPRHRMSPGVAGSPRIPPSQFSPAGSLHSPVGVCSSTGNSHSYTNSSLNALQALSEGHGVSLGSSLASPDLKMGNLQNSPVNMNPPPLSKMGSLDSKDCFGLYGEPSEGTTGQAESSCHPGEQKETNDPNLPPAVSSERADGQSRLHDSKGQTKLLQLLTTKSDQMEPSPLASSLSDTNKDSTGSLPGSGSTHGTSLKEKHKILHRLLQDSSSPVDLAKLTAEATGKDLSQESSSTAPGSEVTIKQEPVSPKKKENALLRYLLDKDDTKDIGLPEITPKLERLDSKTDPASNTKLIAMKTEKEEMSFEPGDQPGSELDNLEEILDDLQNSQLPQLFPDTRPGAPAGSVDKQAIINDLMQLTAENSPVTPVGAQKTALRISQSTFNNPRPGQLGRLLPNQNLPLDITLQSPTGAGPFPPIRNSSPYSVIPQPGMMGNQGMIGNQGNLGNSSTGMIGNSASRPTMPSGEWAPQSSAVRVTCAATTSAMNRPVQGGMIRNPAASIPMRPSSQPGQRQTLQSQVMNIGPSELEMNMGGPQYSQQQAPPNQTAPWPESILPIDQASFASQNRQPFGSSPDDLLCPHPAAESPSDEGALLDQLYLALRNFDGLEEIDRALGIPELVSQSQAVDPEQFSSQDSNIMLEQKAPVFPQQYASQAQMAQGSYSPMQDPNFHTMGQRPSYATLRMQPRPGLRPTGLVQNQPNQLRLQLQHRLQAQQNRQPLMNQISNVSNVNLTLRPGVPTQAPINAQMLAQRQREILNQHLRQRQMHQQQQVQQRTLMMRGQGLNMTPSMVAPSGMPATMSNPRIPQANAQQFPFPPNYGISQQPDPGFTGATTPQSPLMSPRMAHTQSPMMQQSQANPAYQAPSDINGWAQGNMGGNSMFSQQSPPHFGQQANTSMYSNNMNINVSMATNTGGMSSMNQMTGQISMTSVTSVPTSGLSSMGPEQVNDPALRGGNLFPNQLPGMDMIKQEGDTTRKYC

Regarding `CN(c1ccccc1)S(=O)(=O)c1ccc(Cl)c(C(=O)Nc2ccncc2)c1`, the inhibition is 0.61% in test [1] and 29.7% in test [2].
`CCN1CCN(Cc2ccc(NC(=O)c3cccc(-c4ccc5nc(NC(=O)C6CC6)sc5n4)c3)cc2C(F)(F)F)CC1`: the inhibition is 24.5% in test [1] and 58.1% (active) in test [2].
The corresponding values for `O=c1[nH]nc(Sc2ncnc3sccc23)n1CCc1ccccc1` are 14.9% and 47.5% (active).
The corresponding values for `O=C(Nc1nccs1)c1cc2c(s1)CCCCC2` are 0.43% and 38.7%.
The matching figures for `N#Cc1ccc(-c2ccc(OCC(=O)Nc3cccnc3)cc2)cc1`: -9.35% and 52.6% (active).
Regarding `COc1cccc(/C=C2/SC(=S)N(CCCC(=O)Nc3ccc(O)cc3)C2=O)c1`, the inhibition in test [1] is 51.1% (active); in test [2], 23.7%.
The corresponding values for `Cc1ccc(S(=O)(=O)C[C@@H]2OC[C@H](C)N2S(=O)(=O)c2ccc(C)cc2)cc1` are 1.93% and -6.07%.
The matching figures for `CCOc1ccc(-c2cc(CCCC(=O)NCc3ccc(C)cc3)no2)cc1`: 31.4% and 60.2% (active).
As for `Cc1ccc(NC(=O)CSc2ncnc3ccccc23)cc1S(=O)(=O)N1CCCCC1`, the inhibition was 6.85% in test [1] and 30% in test [2].
The corresponding values for `Cc1c(CCC(=O)N[C@@H](CCCNC(N)=O)C(=O)O)c(=O)oc2cc3oc4c(c3cc12)CCCC4` are 47.2% (active) and 57.7% (active).
Regarding `Cc1ccc(NC(=O)C2CCN(S(=O)(=O)c3cc([N+](=O)[O-])ccc3Cl)CC2)nc1`, the inhibition in test [1] is 10.7%; in test [2], 24.3%.
The corresponding values for `Cc1ccc(C(=O)OCC(=O)NC2CCCC(C)C2C)cc1S(=O)(=O)N1CCCCC1` (centres undefined) are -10.8% and 9.97%.
The corresponding values for `COc1ccc(C(=O)Nn2c(SCC(=O)N3CCC(C)CC3)nc3ccccc3c2=O)cc1` are 23.9% and 28.9%.
The corresponding values for `C/C(CC(=O)NC1C2CC3CC(C2)CC1C3)=N\NC(=O)Cc1cccs1` (centres undefined) are -16.1% and -8.93%.
Consider `Cc1ccc(CS(=O)(=O)c2ncc(Cl)c(C(=O)Nc3nnc(C(C)C)s3)n2)cc1`, for which the values for the inhibition in test [1] and in test [2] were 27.3% and 51.9% (active), respectively.
The corresponding values for `O=S(=O)(c1ccc2c(c1)OCCO2)N1CCN(c2ncnc3sccc23)CC1` are 6.15% and 36.6%.
The matching figures for `CCc1cccc(C)c1NC(=O)CSc1nnc(CCCOc2ccc(Cl)cc2Cl)n1C`: -13.2% and -8.02%.
The corresponding values for `CCOC(=O)C1CCCN(C(=O)c2ccc3c(c2)N(C)C(=O)/C(=C/c2ccccc2Cl)S3)C1` (centres undefined) are -1.52% and 23.8%.
As for `Cn1c(=O)c2[nH]c(CCCc3ccc([N+](=O)[O-])cc3)nc2n(C)c1=O`, the inhibition is -19.8% in test [1] and 5.32% in test [2].
The matching figures for `Cc1cc(C2=NNC(=NC3CC3)SC2)c(C)n1-c1ccccc1`: 83.2% (active) and 96.4% (active).
The matching figures for `CCOC(=O)[C@]12CCC=C1N(CCC1=CCCCC1)C(=O)[C@H](CC(=O)N1CCC(c3ccccc3)CC1)C2`: 1.35% and -24.7%.
The matching figures for `CC(C)c1nc(N2CCOCC2)c(C#N)c2c1CCC2`: -15.7% and 4.3%.
On to `Cc1cc(=O)oc2cc(OCC(=O)NC3CCCC3)ccc12`, for which the values for the inhibition in test [1] and in test [2] were -12.6% and -25.6%, respectively.
Consider `COCc1cc(N2CCN(C(=O)OC(C)(C)C)C[C@H]2C)ccc1N1CCS(=O)(=O)CC1`, for which the inhibition was 5.52% in test [1] and 33.9% in test [2].
Turning to `COc1ccc(OC)c(NC(=O)CCCc2ccccc2)c1`, the inhibition in test [1] was -5.12%; in test [2], -20.9%.
The matching figures for `CC(C)(C)NC(=O)COC(=O)c1snc(C(=O)NC2CCCCC2)c1N`: -7.99% and 8.82%.
The corresponding values for `Cc1ccc(C(=O)Nc2ccc3ccccc3c2)cc1` are -57.4% and 12.1%.
The corresponding values for `CN(C)c1ccc(C(C[N+](=O)[O-])c2c(N)n(C)c(=O)n(C)c2=O)c(F)c1C#N` (centres undefined) are 6.34% and 6.89%.
For `CC(C)(C)c1ccc(C(=O)Nc2ccc(NC(=O)C(=O)O)cc2)o1`, the inhibition is -30% in test [1] and -15.8% in test [2].
The corresponding values for `CCN(CC)S(=O)(=O)c1cccc(C(=O)N/N=C/c2cccc(O)c2O)c1` are -46.8% and -7.21%.
The corresponding values for `Cc1ccc(C)c(-c2nc3cc(N)ccc3o2)c1` are 36.8% (active) and 55% (active).
The matching figures for `CC(OC(=O)CN1C(=O)NC2(CCCC2)C1=O)c1ccc(F)cc1` (centres undefined): -16.9% and -26.5%.
